Source: PubChem BioAssay (Broad Institute)
Hits are enriched below; roughly 2.1% of the tested compounds scored in any of these assays.
YB-1 expression: YB-1 expression inhibition; U2OS, qRT-PCR YB-1 vs CDIP delta delta Cp, 16 h; stronger effect = higher value; zero = DMSO, each unit about twofold; 30,000 tested, 0.37% active; delta delta Cp (YB-1 minus CDIP) (no concentration beside the values);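 active = delta delta Cp rounded down to an integer at or above 3, about 3 SD of DMSO wells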;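 note: higher means less YB-1 transcript or more CDIP transcript relative to DMSO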
U2OS ROS induce: inducers of reactive oxygen species in cancer cells; 46,000 tested, 2% active; ROS induction (% of piperlongumine), % at 10 µM; U2OS ROS induction, H2DCF-DA fluorescence; in the data active = ROS induction above about 79%, passing the limit was not always enough;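 note: 0% = DMSO vehicle median and 100% = reference compound median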
* marks the source's active call; other numbers are inactive results; ? = inconclusive; / = no result shown.

SMILES	YB-1 expression	U2OS ROS induce
CN(Cc1ccccc1)S(C)(=O)=O	/	-3
Nc1ncnc2c1ncn2C1OC(CO)[C@H](O)[C@@H]1S (stereo not given in full)	0.24	0
COc1ccc(-n2nnc3c(SCC(=O)N4CCc5ccccc54)ncnc32)cc1	/	-5
COCCOC(=O)N1C(=O)[C@@]2(c3ccccc31)[C@H](c1ccc(O)cc1)N1[C@H](c3ccccc3)[C@H](c3ccccc3)OC(=O)[C@H]1[C@@H]2C(=O)NC[C@H](O)c1ccccc1	-0.41	10
Cc1cc(/N=C\N(C)C)n2c(nc3ccccc32)c1C#N	/	48
C=CCNC(=O)[C@@H]1[C@H]2C(=O)O[C@H](c3ccccc3)[C@H](c3ccccc3)N2[C@H](c2ccccc2OCCO)[C@@]12C(=O)Nc1ccc(C#CCC(C(=O)OC)C(=O)OC)cc12	-0.68	192*
COc1ccc2cc(C(C)C(=O)OCC(=O)N3CCCc4ccccc43)ccc2c1 (stereo not given)	/	12
O=C(COc1ccccc1)Nc1cccc(C(F)(F)F)c1	/	13
COc1ccccc1NC(=S)N(Cc1ccccc1)Cc1cccn1Cc1ccc(F)cc1Cl	/	42
C[C@@H]1CN([C@H](C)CO)C(=O)c2cc(NC(=O)C3CC3)ccc2O[C@H]1CN(C)C(=O)Nc1ccc(C(F)(F)F)cc1	-0.094	1
CN(/N=C/c1ccccc1)C1=NS(=O)(=O)c2ccccc21	0.073	96*
Oc1ccccc1-c1cc(-c2ccccc2O)nc(-c2ccccc2)n1	/	2
C[C@@H]1CN([C@H](C)CO)C(=O)c2cc(NC(=O)Nc3ccc4c(c3)OCO4)ccc2O[C@H]1CN(C)Cc1ccc(C(F)(F)F)cc1	-0.32	119*
COCCOC(=O)N1C(=O)[C@@]2(c3cc(C#CC4(O)CCCCCC4)ccc31)[C@H](C(=O)NC[C@H](O)c1ccccc1)[C@H]1C(=O)O[C@H](c3ccccc3)[C@H](c3ccccc3)N1[C@@H]2c1ccccc1OCCO	0.17	141*
CCOC(=O)c1ccc(NC(=O)C2C(=O)N(C)C3(C)CC2c2ccccc2O3)cc1 (stereo not given)	/	-9
C[C@H](CO)N1C[C@H](C)[C@H](CN(C)Cc2ccc(-c3ccccc3)cc2)Oc2ccc(NS(=O)(=O)c3cccs3)cc2CC1=O	0.013	78*
C[C@@H]1CN([C@H](C)CO)C(=O)c2cccc(NC(=O)Nc3cccc4ccccc34)c2O[C@H]1CN(C)S(=O)(=O)c1ccc(F)cc1	0.13	111*
O=C(c1ccccc1)N1CN(C(=O)c2ccccc2)CN(C(=O)c2ccccc2)C1	/	-6
C[C@@H]1CN([C@@H](C)CO)C(=O)Cc2cc(NS(=O)(=O)c3cn(C)cn3)ccc2O[C@@H]1CN(C)S(C)(=O)=O	-0.79	109*
O=C(c1cnn2ccccc12)N1CCC(C(O)(c2ccccc2)c2ccccc2)CC1	/	-17
C[C@H](CO)N1C[C@H](C)[C@@H](CN(C)C(=O)Nc2ccc(N3CCCCC3)cc2)OCc2cnnn2CCCC1=O	0.2	1
COCCCNC(=O)[C@@]1(Cc2ccccc2CN=[N+]=[N-])N=C(c2ccc(OCCCO)cc2)O[C@H]1c1ccccc1	0.58	26
CCc1cc(=O)oc2cc(C)cc(OCC(=O)C(C)(C)C)c12	/	73
COCCOC(=O)N1C(=O)[C@@]2(c3cc(C#CC4=CCCCC4)ccc31)[C@H](c1ccc(OCCO)cc1)N1[C@H](c3ccccc3)[C@H](c3ccccc3)OC(=O)[C@H]1[C@@H]2C(=O)N1CCc2cc(OC)c(OC)cc2C1	-0.021	39
C[C@@H]1CN([C@H](C)CO)C(=O)c2cccc(NC(=O)C3CCOCC3)c2O[C@@H]1CN(C)C(=O)NC1CCCCC1	11*	-12
SMILES	YB-1 expression	U2OS ROS induce
COc1cccc(CN(C)C[C@@H]2OCc3cnnn3CCCC(=O)N([C@@H](C)CO)C[C@H]2C)c1	-0.64	?
COCCOC(=O)N1C(=O)[C@@]2(c3ccccc31)[C@H](c1ccccc1OCCO)N1[C@H](c3ccccc3)[C@H](c3ccccc3)OC(=O)[C@H]1[C@@H]2C(=O)N1CCc2cc(OC)c(OC)cc2C1	0.23	214*
O=C(CCc1ccccc1)Nc1cccc(NC(=O)CCc2ccccc2)n1	/	13
COc1ccc(NC(=O)Nc2ccc3c(c2)C(=O)N([C@H](C)CO)C[C@H](C)[C@@H](CN(C)C(=O)C2CCCCC2)OCCCC[C@@H](C)O3)cc1	0.35	114*
CC1=C(CO)C(=O)OC([C@@H](C)C2CC[C@H]3C4C[C@H]5O[C@]56[C@@H](O)C=CC(=O)[C@]6(C)C4CC[C@]23C)C1 (stereo not given in full)	0.67	138*
Cc1cc(-c2c(C(=O)Sc3ccccc3)c(C)nn2-c2ccccc2)no1	/	56
